Inconclusive results are not listed. Active and inactive are the calls of the source. Rule for the calls, unless noted: active = hit-call score of the fitted dose curve at least 0.9, where 1 is the maximum; inconclusive = response in the unintended direction; inactive = score below 0.9.

The target of test [1] is Nuclear receptor subfamily 1 group I member 2 (Homo sapiens) (UniProt O75469). Put plainly: NVS_NR_hPXR: NovaScreen (NVS) Nuclear Receptor Binding Assay for human Pregnane X Receptor (PXR) (AID 2283365).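 Note: a drop in FRET signal versus DMSO baseline means the compound binds.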 The method in brief: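 Human PXR protein, cell-free; compound added, incubated 2 h, TR-FRET read. Signal decrease vs DMSO = binding. Screened 25 uM duplicate, actives re-run as dilution series.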

The target in test [2] is Agonist Androgen Response Element (ARE), AR (gene 367) (UniProt P10275). In words: OT_AR_ARELUC_AG_1440: Odyssey Thera (OT) 24-hour CHO-K1 Luciferase Assay for Agonist Androgen Response Element (ARE) (AID 2283379). In outline:
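Seed CHO-K1 cells; dose compounds for 24 h; add D-luciferin plus ATP in PBS; read luminescence. Signal increase relative to vehicle defines agonist activity, with at least 3 replicate wells per sample.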

The target of test [3] is Estrogen receptor beta (Homo sapiens) (UniProt Q92731). In words: OT_ER_ERbERb_1440: Odyssey Thera (OT) 24-hour HEK293T Protein-Complementation Assay for Estrogen Receptor-beta/-beta Homodimer (AID 2283380).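 Note: fluorescence gain from ER beta LBD homodimer complementation read by laser scanning cytometry; scored as signal increase over DMSO baseline for both agonists and antagonists.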 In outline:
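HEK293T cells stably expressing human ER-beta LBD (aa 310-547) PCA homodimer pair, dosed 24 h; formaldehyde-fixed, Draq5-stained. Readout: increase in nuclear (agonist) or nuclear plus cytoplasmic (antagonist) fluorescence intensity versus DMSO, gain-of-signal fitting.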

The target of test [4] is Estrogen receptor (Homo sapiens) (UniProt P03372). Put plainly: OT_ERa_GFPERaERE_0480: Odyssey Thera (OT) 8-hour HeLa Transcription Induction Assay for Estrogen Receptor (AID 2283381; active = hit-call score of the fitted dose curve at least 0.9, where 1 is the maximum; inactive = score below 0.9). In outline: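 Fluorescent reporter signal, imaged by microscopy and scored with image-analysis algorithms, was taken 8 h after chemical dosing of HeLa cells; activity was fitted upward relative to DMSO.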

Test [5] shares this target. In words: OT_ERa_GFPERaERE_0120: Odyssey Thera (OT) 2-hour HeLa Transcription Induction Assay for Estrogen Receptor (AID 2283382). In outline: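 HeLa, 384-well, 2 h chemical exposure; GFP reporter induction (ERE), fluorescence microscopy; high content image analysis; positive fitting direction vs DMSO.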
The target of test [6] is Bile acid receptor (Homo sapiens) (UniProt Q96RI1). Put plainly: OT_FXR_FXRSRC1_0480: Odyssey Thera (OT) 8-hour HEK293T Protein-Complementation Assay for Farnesoid X receptor/SRC-1 Co-activator (AID 2283383). The method in brief: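 Human kidney HEK293T cells carried FXR/SRC-1 fragment-complementation constructs. Compounds were added and incubated 8 h. Reporter reassembly upon receptor–co-activator interaction was then quantified by fluorescence, with curves fitted in the positive direction relative to DMSO.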

Test [7] shares this target. Put plainly: OT_FXR_FXRSRC1_1440: Odyssey Thera (OT) 24-hour HEK293T Protein-Complementation Assay for Farnesoid X receptor/SRC-1 Co-activator (AID 2283384). The method in brief: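 Compounds are applied to human kidney HEK293T cells expressing bait and prey fused to reporter protein fragments; after 24 h, reconstituted reporter fluorescence is measured. Activity is fitted as signal gain over DMSO.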

For test [8], the target named is Retinoic acid receptor RXR-alpha (Homo sapiens) (UniProt P19793). In words: OT_NURR1_NURR1RXRa_0480: Odyssey Thera (OT) 8-hour HEK293T Protein Complementation Assay for Nurr1/retinoid X receptor (RXR) (AID 2283385). In outline: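 8 h compound exposure, HEK293T; Nurr1/RXRα fragment complementation; fluorescence intensity; positive fitting direction vs DMSO baseline.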

The target of test [9] is Retinoic acid receptor alpha (Homo sapiens) (UniProt P10276). In words: NVS_NR_hRARa_Agonist: NovaScreen (NVS) Nuclear Receptor Binding Assay for human Retinoic Acid Alpha Receptor Agonism (RAR) (AID 2283361). In outline:
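Cell-free TR-FRET binding read-out with extracted human RARα protein, read 2 h after compound addition. Gain of signal scored against DMSO baseline. Primary screen at a single 25 uM in duplicate; actives then retested in concentration series.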

For test [10], the target named is Norway rat Vesicular Monoamine Transporter (VMAT2), neurotransmitter transporter, Slc18a2 (gene 25549) (UniProt Q01827). In words: NVS_TR_rVMAT2: NovaScreen (NVS) Transporter Assay for Norway rat Vesicular Monoamine Transporter (VMAT2), neurotransmitter transporter (AID 2283376).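 Note: actives lower the bound radioligand signal below the DMSO level.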 The method in brief:
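Rat forebrain tissue preparation used in a cell-free radioligand binding format; displacement read by filter-based scintillation counting 1 hour after dosing. Primary screen in duplicate at 25 uM, actives then run in concentration series; loss of signal versus DMSO baseline.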

Test [11] deals with human Thyroid Receptor Alpha (TRa), THRA (gene 7067) (UniProt P10827). Put plainly: NVS_NR_hTRa_Antagonist: NovaScreen (NVS) Nuclear Receptor Binding Assay for human Thyroid Receptor Alpha Antagonism (TRa) (AID 2283362).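 Note: activity is loss of signal relative to DMSO baseline.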 In outline: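 Extracted protein, cell-free; 1 h incubation after dosing; AlphaLISA chemiluminescence binding readout. DMSO = baseline/neg ctrl; signal loss = activity. Primary: duplicate, 25 uM; secondary: conc. series on actives.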

Test [12] deals with Glucocorticoid receptor (Homo sapiens) (UniProt P04150). Put plainly: NVS_NR_hGR: NovaScreen (NVS) Nuclear Receptor Binding Assay for human Glucocorticoid Receptor (GR) (AID 2283363).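 For AC50: activity is loss of specific radioligand binding signal relative to DMSO.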 In outline: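 Cell-free radioligand binding with extracted receptor protein, read by filter-based scintillation counting 16 hours after dosing. Loss of specific signal versus DMSO baseline was scored. Primary screen ran in duplicate at 25 uM; actives were followed up in concentration series.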

Test [13] concerns the target guinea pig Sigma Receptor, Non-selective Binding, SIGMAR1 (gene 100135589) (UniProt Q60492). Put plainly: NVS_OR_gSIGMA_NonSelective: NovaScreen (NVS) Nuclear Receptor Binding Assay for guinea pig Sigma Receptor, Non-selective Binding (AID 2283367). The method in brief:
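Guinea pig brain membranes, cell-free radioligand binding; read 1 h after dosing by filter-based scintillation counting. Loss of signal vs DMSO baseline taken as displacement. Primary screen single concentration 25 uM in duplicate; actives retested in concentration series.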

The test system of test [14] is guinea pig Dopamine Transporter (DAT), gene 100714898. In words: NVS_TR_gDAT: NovaScreen (NVS) Transporter Assay for guinea pig Dopamine Transporter (DAT) (AID 2283369).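 Note: active compounds lower bound radioligand signal relative to DMSO.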 In outline:
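Scintillation counts of filter-retained radioligand report binding to guinea pig striatal membranes after 2 h. Activity scored as signal loss relative to DMSO, first at 25 uM in duplicate, then in concentration series to 50 uM.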

Test [15] concerns the target human Dopamine Transporter (DAT), SLC6A3 (gene 6531) (UniProt Q01959). In words: NVS_TR_hDAT: NovaScreen (NVS) Transporter Assay for human Dopamine Transporter (DAT) (AID 2283374).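 Note: activity means loss of bound radioligand signal relative to DMSO.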 The method in brief: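 Cell-free radioligand binding to extracted human DAT protein, read 1 h after dosing by filter-based scintillation counting. Loss of specific binding scored against DMSO baseline; primary screen in duplicate at 25 uM, actives then run in concentration series.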

In test [16] the target is mouse Estrogen Receptor alpha (Era), Esr1 (gene 13982) (UniProt P19785). Put plainly: NVS_NR_mERa: NovaScreen (NVS) Nuclear Receptor Binding Assay for mouse Estrogen Receptor alpha (Era) (AID 2283378).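 Note: hit means loss of bound radioligand signal relative to DMSO.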 The method in brief:
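Extracted mouse Era incubated with tritiated or iodinated radioligand plus test chemical, 18 h. Bound fraction separated on filters, counted by scintillation. DMSO = negative control/baseline; duplicate single-point at 25 uM, then concentration-response follow-up.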

The target of test [17] is rat Androgen Receptor (AR), Ar (gene 24208) (UniProt P15207). In words: NVS_NR_rAR: NovaScreen (NVS) Nuclear Receptor Binding Assay for rat Androgen Receptor (AR) (AID 2283366). In outline:
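Cell-free radioligand binding on extracts of prostate from testosterone-pretreated rats, read by filter-based scintillation counting 18 h after dosing. Loss of bound signal fitted positively versus DMSO; primary screen in duplicate at 25 uM, actives followed up in concentration series.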

Test [18] addresses rat Serotonin Transporter (SERT), Slc6a4 (gene 25553) (UniProt P31652). Put plainly: NVS_TR_rSERT: NovaScreen (NVS) Transporter Assay for rat Serotonin Transporter (SERT) (AID 2283375). The method in brief: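 Filtration-based radiodetection quantified loss of specific radioligand binding in rat forebrain membranes after 1 hour of chemical exposure, relative to DMSO. Chemicals were first tested in duplicate at 25 uM.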

The target in test [19] is Peroxisome proliferator-activated receptor gamma (Homo sapiens) (UniProt P37231). Put plainly: NVS_NR_hPPARg: NovaScreen (NVS) Nuclear Receptor Binding Assay for human Peroxisome Proliferator-activated Receptor gamma (PPARg) (AID 2283370). In outline:
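Chemicals were tested first in duplicate at 25 uM, then in concentration series if active. Binding to cell-free PPARg protein was measured by fluorescence polarization after 2 h, with loss of signal scored against DMSO.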

Test [20] has as its target human Norepinephrine Transporter (NET), SLC6A2 (gene 6530) (UniProt P23975). In words: NVS_TR_hNET: NovaScreen (NVS) Transporter Assay for human Norepinephrine Transporter (NET) (AID 2283377).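 Note: cell-free membrane protein extracted from CHO cells expressing human NET.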 The method in brief:
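Radioligand binding to human NET in cell-free CHO-derived protein preparations, read by filter-based scintillation counting 1 hour after dosing. Loss of signal versus DMSO baseline indicated displacement; primary screening in duplicate at 25 uM, actives then titrated.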

Nuclear receptor subfamily 1 group I member 2 (Homo sapiens), sequence (O75469 whole entry, looked up): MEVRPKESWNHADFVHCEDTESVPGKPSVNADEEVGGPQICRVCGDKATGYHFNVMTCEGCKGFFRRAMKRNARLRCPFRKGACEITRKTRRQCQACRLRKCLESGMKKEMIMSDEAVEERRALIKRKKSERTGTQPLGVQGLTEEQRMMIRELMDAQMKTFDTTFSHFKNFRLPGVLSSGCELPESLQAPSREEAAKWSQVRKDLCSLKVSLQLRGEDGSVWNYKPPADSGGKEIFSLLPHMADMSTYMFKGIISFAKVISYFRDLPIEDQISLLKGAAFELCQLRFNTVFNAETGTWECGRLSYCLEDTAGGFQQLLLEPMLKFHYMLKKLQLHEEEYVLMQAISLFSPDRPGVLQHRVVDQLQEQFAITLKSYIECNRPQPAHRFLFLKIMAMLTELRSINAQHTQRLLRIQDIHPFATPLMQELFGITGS
Glucocorticoid receptor (Homo sapiens), sequence (P04150 whole entry, looked up): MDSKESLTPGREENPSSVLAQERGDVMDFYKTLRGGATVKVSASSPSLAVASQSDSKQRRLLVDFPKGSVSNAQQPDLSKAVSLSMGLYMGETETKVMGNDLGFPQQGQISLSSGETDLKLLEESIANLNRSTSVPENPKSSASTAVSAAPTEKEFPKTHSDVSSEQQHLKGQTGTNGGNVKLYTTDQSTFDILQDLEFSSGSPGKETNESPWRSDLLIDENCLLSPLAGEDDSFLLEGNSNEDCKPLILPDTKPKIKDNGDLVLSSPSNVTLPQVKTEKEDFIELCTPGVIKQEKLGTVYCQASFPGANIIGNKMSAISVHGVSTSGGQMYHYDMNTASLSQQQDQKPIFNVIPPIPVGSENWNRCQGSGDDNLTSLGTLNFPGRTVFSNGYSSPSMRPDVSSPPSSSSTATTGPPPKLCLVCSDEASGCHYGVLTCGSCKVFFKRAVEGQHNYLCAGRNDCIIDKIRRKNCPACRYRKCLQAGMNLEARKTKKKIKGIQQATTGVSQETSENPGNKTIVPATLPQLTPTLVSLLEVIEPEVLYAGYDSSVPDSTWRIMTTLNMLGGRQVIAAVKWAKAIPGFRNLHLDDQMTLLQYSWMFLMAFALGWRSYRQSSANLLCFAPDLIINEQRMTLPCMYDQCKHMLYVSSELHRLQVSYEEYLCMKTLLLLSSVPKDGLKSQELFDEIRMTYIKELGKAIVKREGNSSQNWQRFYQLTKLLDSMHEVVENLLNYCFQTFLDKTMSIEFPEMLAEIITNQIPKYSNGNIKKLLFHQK
rat Androgen Receptor (AR), Ar (gene 24208), sequence (P15207 whole entry, looked up): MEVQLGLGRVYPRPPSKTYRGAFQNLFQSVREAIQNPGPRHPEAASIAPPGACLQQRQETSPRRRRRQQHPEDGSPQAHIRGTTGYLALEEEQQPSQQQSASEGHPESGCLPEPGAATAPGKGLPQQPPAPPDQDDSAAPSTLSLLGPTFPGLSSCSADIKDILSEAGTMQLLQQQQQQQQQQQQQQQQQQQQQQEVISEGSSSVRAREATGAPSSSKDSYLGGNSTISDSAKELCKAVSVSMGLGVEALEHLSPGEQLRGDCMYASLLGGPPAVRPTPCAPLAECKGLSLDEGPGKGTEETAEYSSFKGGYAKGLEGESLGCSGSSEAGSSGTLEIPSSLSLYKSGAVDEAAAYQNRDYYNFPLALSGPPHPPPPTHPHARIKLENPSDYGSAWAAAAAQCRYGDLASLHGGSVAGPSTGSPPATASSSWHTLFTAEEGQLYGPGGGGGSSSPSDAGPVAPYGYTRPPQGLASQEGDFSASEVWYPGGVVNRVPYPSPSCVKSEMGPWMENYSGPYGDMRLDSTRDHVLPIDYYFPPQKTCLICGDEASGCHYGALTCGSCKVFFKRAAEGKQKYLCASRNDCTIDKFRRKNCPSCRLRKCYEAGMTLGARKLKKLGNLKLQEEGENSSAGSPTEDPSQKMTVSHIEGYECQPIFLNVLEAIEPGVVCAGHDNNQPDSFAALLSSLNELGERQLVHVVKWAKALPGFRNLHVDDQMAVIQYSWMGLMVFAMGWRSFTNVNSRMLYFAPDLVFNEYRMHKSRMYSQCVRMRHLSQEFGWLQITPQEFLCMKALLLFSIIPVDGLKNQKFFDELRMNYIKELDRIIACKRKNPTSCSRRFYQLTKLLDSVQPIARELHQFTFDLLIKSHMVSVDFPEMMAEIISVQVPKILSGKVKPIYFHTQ
Estrogen receptor beta (Homo sapiens), sequence (Q92731 whole entry, looked up, the tested form may be a part): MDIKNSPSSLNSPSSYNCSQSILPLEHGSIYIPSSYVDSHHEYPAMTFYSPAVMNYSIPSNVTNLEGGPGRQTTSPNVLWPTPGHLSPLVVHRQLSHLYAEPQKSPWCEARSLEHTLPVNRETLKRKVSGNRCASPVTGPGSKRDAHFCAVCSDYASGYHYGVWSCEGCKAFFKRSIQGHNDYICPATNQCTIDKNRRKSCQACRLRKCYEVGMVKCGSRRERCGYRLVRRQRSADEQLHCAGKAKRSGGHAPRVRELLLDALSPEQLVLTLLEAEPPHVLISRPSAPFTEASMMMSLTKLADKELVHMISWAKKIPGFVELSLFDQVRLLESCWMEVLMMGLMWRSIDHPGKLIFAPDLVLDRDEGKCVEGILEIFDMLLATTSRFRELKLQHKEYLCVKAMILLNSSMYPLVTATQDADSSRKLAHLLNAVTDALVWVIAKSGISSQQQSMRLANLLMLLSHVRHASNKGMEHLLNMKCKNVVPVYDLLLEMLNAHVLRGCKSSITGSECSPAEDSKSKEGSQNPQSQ
Bile acid receptor (Homo sapiens), sequence (Q96RI1 whole entry, looked up, the tested form may be a part): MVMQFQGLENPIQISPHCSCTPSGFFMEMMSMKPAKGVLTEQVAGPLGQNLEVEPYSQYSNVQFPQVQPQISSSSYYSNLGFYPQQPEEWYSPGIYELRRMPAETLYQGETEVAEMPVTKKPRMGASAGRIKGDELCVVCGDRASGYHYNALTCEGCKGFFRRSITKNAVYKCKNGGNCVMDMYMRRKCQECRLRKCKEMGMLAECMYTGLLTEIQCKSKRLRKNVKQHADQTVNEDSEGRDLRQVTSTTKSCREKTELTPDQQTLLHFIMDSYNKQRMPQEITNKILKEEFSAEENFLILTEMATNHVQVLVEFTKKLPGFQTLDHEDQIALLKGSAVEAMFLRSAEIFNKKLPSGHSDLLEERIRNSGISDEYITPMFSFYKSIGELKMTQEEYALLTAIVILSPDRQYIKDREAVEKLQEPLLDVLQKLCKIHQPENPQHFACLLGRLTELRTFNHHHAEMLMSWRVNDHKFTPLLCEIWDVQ
Norway rat Vesicular Monoamine Transporter (VMAT2), neurotransmitter transporter, Slc18a2 (gene 25549), sequence (Q01827 whole entry, looked up): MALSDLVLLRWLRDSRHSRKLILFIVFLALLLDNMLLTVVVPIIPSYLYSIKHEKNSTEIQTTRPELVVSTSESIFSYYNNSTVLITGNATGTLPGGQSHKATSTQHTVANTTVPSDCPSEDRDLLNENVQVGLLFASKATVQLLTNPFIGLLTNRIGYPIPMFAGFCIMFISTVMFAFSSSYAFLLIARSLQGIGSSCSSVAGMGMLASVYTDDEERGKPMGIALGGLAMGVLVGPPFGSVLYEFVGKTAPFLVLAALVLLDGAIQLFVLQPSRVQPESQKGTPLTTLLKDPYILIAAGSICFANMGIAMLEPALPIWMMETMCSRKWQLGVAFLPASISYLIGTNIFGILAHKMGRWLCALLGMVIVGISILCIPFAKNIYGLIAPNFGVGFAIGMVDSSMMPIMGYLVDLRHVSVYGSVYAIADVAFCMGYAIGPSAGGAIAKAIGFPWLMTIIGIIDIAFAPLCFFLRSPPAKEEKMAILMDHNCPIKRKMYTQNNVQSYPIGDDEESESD
human Dopamine Transporter (DAT), SLC6A3 (gene 6531), sequence (Q01959 whole entry, looked up): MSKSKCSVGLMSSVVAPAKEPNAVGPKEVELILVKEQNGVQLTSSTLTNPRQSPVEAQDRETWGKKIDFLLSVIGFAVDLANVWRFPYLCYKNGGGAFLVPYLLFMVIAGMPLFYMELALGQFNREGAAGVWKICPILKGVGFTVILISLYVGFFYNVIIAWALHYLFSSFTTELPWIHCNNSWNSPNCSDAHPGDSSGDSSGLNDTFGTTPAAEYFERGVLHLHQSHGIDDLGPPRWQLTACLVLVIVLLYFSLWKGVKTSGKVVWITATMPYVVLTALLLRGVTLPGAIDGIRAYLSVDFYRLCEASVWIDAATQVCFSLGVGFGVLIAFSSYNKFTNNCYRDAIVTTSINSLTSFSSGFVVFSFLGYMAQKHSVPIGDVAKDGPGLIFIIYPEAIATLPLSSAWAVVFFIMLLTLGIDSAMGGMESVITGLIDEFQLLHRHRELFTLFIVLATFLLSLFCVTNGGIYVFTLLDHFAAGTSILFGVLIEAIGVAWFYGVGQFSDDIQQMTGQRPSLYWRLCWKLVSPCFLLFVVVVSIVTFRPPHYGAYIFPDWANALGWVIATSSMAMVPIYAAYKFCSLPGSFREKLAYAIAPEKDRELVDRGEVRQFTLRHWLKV
Estrogen receptor (Homo sapiens), sequence (P03372 whole entry, looked up): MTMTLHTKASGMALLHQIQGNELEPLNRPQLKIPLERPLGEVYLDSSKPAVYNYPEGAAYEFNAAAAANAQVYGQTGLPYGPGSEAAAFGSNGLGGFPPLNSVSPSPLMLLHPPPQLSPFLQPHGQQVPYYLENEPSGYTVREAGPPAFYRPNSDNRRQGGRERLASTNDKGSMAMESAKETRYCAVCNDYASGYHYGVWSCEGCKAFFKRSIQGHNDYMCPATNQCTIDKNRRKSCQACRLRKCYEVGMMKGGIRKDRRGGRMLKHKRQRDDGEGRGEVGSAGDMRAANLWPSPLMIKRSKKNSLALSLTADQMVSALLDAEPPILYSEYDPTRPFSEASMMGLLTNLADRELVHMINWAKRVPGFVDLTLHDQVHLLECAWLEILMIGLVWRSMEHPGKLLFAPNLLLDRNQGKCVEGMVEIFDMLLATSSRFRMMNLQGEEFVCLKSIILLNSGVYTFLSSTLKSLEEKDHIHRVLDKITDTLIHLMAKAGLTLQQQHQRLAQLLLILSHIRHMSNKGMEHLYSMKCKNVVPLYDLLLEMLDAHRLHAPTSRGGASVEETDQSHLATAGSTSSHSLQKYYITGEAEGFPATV

With `O=C(NC(=O)c1c(F)cccc1F)Nc1cc(Cl)c(OC(F)(F)C(F)C(F)(F)F)cc1Cl` (configuration not stated), the outcome in test [1], in test [2], in test [3], in [4] and in test [5] was inactive. Moreover, the values for the AC50 in test [6], in test [7] and in test [8] were 50 µM (active), 43.7 µM (active) and 66.5 µM (active), respectively.

Turning to `O=C(N[C@H]1CN2CCC1CC2)c1ccc2c(c1)OCCO2`, the call in test [9], in [10], in test [3] and in [8] was inactive.

Take `Nc1ncn[nH]1`: the molecule was classed as inactive in [11], in test [1], in [3] and in test [6].

Take `CCOP(=O)(OCC)OC(=CCl)c1ccc(Cl)cc1Cl`: the AC50 – broadly, the concentration at which the activity in the assay is half-maximal – in test [12] was 25 µM (active); in [13] it was 10.9 µM (active); in [14], 25 µM (active); in test [15], 25 µM (active); in test [10], 10.9 µM (active).

Take `COc1ccc(N)cc1`: the molecule was called inactive in [1].

On to `CC(O)(CS(=O)(=O)c1ccc(F)cc1)C(=O)Nc1ccc(C#N)c(C(F)(F)F)c1` (configuration not stated), for which the molecule was called inactive in test [12], in test [1] and in [5]. For the same molecule, the figures for the concentration at half-maximal activity (AC50) in test [16], in test [3] and in test [4] were 0.026 µM (active), 1.75 µM (active) and 12.8 µM (active), respectively.

On to `O=C1C=CC(=O)c2ccccc21`, for which the AC50 in [12] was 4.63 µM (active); in test [14], 5.42 µM (active); in test [18], 28.9 µM (active). Moreover, the call in test [17] was inactive.

As for `O=[N+]([O-])c1ccc(Cl)c([N+](=O)[O-])c1`, the results for the AC50 in [12], in [17] and in test [4] were 4.52 µM (active), 3.07 µM (active) and 8.64 µM (active), respectively. Further, the result in test [19] and in test [2] was inactive.

For the molecule `[Cl][Sn]([c]1ccccc1)([c]1ccccc1)[c]1ccccc1`, the AC50 was 3.31 µM (active) in test [12], 2.42 µM (active) in test [17], 2.89 µM (active) in [15] and 1.19 µM (active) in test [20]. Besides, the molecule was classed as inactive in [10].

On to `Cc1cc(C(C)(C)c2ccc(O)c(C)c2)ccc1O`, for which the AC50 in test [12] was 1.82 µM (active); in [14], 6.35 µM (active); in test [15] it was 1.62 µM (active); in [20] it was 8.57 µM (active). Also, in [17], the result was inactive.

For the origin of these results see PubChem BioAssay (EPA / NIEHS).
